Reference: the supplement of paper PMC11732987, “Enantioselective OTUD7B fragment discovery through chemoproteomics screening and high-throughput optimisation” (Communications Chemistry, 2025)

Columns and labels:
Experiment in all cases: log2 ratio of Biotin-Ahx-Ub-VS probe labelling (fragment/DMSO); higher = less target engagement (more negative = stronger competition), active = hit call of the paper (q ≤ 0.05, log2 ratio ≤ -1)
Conditions in all cases: compound concentration: 200 uM; treatment time: 3 h
USP19 = biological target: T1, USP19 (UniProt O94966)
T1 sequence (whole entry): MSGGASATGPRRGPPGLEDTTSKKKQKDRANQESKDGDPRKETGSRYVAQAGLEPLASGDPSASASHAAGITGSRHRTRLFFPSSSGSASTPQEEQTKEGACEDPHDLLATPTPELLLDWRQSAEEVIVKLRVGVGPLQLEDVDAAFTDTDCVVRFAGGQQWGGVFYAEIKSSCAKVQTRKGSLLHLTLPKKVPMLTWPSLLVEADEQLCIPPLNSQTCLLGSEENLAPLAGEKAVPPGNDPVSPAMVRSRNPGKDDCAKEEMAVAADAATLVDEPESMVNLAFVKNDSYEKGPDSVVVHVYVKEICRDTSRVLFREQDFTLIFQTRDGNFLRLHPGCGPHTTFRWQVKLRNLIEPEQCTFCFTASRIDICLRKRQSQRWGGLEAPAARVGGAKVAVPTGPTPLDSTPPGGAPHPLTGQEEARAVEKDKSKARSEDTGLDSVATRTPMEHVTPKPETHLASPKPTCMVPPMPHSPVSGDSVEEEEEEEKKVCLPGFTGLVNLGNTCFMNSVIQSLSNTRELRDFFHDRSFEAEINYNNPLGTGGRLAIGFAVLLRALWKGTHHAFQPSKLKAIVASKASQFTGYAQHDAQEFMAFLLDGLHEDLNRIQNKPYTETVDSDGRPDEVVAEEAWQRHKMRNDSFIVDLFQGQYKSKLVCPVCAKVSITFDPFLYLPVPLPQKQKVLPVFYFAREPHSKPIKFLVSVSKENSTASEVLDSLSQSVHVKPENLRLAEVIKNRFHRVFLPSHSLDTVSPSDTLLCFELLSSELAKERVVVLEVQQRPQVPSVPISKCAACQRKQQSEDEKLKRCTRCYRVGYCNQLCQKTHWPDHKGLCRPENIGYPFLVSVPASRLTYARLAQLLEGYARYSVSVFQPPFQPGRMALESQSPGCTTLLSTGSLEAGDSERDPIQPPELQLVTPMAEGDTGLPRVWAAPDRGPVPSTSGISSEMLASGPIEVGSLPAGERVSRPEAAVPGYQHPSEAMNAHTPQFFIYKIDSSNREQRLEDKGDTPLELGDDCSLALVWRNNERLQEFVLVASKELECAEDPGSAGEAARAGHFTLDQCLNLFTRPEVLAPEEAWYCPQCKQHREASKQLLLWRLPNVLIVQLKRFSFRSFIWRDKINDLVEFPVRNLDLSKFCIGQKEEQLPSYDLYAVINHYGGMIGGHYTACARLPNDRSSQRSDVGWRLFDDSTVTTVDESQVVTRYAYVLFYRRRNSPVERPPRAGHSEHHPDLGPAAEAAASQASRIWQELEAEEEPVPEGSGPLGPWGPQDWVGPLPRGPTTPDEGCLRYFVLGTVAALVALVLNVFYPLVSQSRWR
Method in brief: (§1)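 Average log2 ratios of fragment over vehicle were obtained by unpaired t-test from global-median-normalised Spectronaut label-free quantities. Proteins with ≥2 unique peptides were included. HEK293T lysate (495 µg per sample) was treated in triplicate with fragment at 200 µM or vehicle for 3 h, then with Biotin-Ahx-Ub-VS at 0.5 µM final for 1 h, and labelled DUBs were NeutrAvidin-enriched and run by diaPASEF LC-MS/MS.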

USP24 = USP24 (UniProt Q9UPU5)
Method in brief: as §1

USP25 = biological target: T2, USP25 (UniProt Q9UHP3)
T2 sequence (whole entry): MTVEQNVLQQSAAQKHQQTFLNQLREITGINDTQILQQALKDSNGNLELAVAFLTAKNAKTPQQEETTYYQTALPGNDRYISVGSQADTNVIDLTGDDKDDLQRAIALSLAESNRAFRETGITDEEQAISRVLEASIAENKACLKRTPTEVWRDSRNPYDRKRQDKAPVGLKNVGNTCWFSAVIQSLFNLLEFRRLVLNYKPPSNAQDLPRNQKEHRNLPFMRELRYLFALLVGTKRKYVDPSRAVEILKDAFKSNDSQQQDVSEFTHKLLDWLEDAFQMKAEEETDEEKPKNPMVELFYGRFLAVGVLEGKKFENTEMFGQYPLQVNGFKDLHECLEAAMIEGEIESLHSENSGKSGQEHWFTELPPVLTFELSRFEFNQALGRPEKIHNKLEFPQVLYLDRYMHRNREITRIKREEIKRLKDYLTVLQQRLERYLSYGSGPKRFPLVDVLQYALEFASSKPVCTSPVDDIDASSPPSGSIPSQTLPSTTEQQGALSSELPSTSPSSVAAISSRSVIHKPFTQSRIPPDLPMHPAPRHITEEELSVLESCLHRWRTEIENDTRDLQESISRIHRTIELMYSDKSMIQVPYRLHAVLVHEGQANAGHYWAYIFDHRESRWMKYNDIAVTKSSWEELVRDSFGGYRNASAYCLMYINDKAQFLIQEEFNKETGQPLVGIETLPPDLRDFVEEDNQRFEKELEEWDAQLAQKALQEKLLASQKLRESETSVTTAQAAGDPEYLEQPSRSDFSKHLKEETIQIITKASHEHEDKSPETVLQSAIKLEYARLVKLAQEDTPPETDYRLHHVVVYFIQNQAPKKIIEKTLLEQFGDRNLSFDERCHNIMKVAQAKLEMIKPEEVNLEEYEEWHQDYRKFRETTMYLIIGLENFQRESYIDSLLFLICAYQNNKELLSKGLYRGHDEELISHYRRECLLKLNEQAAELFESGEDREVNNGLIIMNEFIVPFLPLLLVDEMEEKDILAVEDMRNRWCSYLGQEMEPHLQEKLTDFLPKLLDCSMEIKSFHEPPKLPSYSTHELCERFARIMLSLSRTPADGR
Method in brief: as §1

USP28 = biological target: T3, USP28 (UniProt Q96RU2)
T3 sequence (whole entry): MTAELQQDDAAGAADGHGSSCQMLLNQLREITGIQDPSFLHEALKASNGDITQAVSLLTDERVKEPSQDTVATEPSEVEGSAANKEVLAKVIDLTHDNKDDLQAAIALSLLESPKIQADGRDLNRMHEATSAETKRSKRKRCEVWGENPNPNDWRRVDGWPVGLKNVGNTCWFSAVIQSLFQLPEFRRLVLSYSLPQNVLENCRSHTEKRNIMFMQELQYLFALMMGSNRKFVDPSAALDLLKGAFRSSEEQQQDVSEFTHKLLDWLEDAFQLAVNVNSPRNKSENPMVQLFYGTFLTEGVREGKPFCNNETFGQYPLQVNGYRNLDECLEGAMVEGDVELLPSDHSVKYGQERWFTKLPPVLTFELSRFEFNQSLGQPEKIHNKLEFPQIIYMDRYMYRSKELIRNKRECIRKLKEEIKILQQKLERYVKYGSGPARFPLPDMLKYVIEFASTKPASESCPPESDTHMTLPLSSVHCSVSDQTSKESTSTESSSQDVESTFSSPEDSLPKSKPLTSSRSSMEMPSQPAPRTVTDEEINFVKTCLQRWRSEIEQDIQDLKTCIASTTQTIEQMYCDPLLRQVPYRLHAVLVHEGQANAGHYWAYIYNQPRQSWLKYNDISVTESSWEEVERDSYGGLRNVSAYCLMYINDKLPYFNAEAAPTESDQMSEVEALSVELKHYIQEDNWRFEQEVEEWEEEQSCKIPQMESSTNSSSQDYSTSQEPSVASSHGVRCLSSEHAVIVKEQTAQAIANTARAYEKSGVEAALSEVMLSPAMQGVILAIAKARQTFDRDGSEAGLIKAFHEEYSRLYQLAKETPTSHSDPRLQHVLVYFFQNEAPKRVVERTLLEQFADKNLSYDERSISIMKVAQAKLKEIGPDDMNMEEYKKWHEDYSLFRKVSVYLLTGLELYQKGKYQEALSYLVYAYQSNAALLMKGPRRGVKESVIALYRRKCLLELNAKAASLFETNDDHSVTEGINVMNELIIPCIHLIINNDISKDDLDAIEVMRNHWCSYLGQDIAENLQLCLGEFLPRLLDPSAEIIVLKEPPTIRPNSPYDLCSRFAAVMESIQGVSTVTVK
Method in brief: as §1

Measured: log2 ratio of Biotin-Ahx-Ub-VS probe labelling

Sequence of USP24 (Q9UPU5 whole entry): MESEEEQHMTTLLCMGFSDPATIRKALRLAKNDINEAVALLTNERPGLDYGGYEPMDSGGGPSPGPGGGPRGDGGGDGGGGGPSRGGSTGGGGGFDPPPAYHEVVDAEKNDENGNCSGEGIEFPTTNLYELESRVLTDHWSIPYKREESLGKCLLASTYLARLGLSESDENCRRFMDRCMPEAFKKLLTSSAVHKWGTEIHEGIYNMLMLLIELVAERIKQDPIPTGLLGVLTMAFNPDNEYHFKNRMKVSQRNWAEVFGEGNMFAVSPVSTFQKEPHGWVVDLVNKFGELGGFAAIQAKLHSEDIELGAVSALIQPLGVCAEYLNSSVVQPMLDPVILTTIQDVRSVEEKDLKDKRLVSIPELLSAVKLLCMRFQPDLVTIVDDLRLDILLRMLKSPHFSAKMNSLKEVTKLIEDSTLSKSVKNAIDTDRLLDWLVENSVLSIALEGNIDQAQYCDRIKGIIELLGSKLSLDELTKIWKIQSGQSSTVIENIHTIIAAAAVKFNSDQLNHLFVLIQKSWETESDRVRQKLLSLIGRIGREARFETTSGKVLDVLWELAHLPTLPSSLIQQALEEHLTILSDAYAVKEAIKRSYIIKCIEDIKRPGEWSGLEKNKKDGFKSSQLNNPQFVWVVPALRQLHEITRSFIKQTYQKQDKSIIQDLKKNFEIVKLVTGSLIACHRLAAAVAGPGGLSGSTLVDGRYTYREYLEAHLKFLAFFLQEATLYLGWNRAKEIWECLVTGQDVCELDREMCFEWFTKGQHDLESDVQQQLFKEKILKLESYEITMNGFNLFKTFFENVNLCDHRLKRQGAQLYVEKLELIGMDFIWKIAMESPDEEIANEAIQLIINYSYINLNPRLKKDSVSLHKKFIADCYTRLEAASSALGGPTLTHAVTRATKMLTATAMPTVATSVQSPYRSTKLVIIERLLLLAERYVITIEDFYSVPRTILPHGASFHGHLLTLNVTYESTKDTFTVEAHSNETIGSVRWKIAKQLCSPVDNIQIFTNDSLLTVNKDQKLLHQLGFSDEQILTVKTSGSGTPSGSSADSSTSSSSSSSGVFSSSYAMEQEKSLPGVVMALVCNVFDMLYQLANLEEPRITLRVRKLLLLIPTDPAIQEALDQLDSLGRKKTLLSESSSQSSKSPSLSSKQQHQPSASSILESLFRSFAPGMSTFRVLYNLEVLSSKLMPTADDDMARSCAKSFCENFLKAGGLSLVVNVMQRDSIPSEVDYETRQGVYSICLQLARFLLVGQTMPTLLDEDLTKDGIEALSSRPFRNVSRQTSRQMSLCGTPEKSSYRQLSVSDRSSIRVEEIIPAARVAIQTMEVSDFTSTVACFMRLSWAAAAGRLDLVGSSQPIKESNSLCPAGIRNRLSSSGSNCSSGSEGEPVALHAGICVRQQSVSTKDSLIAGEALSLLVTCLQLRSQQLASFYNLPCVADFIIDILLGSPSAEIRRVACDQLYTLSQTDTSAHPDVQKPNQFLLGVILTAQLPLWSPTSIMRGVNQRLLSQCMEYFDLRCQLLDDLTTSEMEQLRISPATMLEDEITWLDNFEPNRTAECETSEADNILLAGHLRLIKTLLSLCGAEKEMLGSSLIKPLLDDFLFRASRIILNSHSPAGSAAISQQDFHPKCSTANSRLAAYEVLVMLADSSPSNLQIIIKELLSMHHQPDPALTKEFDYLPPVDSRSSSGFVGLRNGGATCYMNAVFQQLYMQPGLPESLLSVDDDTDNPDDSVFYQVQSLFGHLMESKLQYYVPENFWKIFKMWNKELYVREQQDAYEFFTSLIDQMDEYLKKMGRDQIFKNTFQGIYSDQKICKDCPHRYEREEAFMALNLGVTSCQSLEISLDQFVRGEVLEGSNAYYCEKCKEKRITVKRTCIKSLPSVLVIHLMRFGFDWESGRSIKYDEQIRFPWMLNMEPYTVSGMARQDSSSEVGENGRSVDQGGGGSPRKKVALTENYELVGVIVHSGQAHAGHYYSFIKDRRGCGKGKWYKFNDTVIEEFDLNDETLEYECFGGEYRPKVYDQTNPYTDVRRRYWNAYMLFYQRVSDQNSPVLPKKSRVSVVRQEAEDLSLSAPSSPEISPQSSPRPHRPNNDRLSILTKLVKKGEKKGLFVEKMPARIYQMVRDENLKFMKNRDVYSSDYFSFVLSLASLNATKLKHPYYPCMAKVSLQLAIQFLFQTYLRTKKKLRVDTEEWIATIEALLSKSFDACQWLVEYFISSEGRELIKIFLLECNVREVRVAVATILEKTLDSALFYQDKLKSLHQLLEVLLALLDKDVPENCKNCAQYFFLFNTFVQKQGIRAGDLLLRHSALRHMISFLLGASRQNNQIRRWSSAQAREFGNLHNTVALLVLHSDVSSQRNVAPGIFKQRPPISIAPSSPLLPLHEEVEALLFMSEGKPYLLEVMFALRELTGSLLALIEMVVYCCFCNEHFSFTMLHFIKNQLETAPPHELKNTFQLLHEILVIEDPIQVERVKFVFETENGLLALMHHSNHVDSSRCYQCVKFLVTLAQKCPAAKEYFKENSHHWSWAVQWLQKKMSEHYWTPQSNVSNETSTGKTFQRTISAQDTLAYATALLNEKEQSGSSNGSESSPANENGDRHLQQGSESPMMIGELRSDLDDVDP

Cl.O=C(CCl)N[C@H]1C[C@@H](n2cccn2)C1
inactive: USP19 -0.157 | USP24 -0.464 | USP25 -0.201 | USP28 -0.188
